Drawing on PubChem BioAssay (NCI), this text covers growth inhibition for nine compounds.

About 79,000 compounds went through this panel and 15% of them were active in at least one assay; those are over-represented in the sample as a whole. Values without a mark were called inactive. Activity calls are given as the source filed them. No stated cut-off is given here; in the data, active means growth inhibition above about 70%; inactive means the rest.

Test [1] is described as follows: NCI Yeast Anticancer Drug Screen. Data for the rad50 strain (AID 155).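 Further: 0% = growth of vehicle-only cultures of the same strain.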 As to conditions: S. cerevisiae rad50 strain growth inhibition, active compounds read high. The procedure, abridged: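 Genetically altered yeast (DNA repair pathway); compound treatment; growth inhibition vs vehicle ctrl.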
The nature of test [2]: NCI Yeast Anticancer Drug Screen. Data for the mec2-1 strain (AID 157). As to conditions: S. cerevisiae mec2-1 strain, active compounds read high. Summed up: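 Compounds were applied to mec2-1 yeast cells. Their growth was then compared with that of vehicle-treated cultures to give growth inhibition.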
Test [3] is described as follows: NCI Yeast Anticancer Drug Screen. Data for the sgs1 mgt1 strain (AID 161).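 Further: 0% = growth of cultures given vehicle only.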 As to conditions: S. cerevisiae sgs1 mgt1 strain, active compounds read high. Summed up: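 Compounds are added to genetically altered yeast, and growth is compared with cultures given vehicle alone to give percent inhibition.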
Test [4] is described as follows: NCI Yeast Anticancer Drug Screen. Data for the cln2 rad14 strain (AID 165).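 Further: 0% = growth equal to vehicle treated cultures.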 As to conditions: S. cerevisiae cln2 rad14 strain, active compounds read high. The procedure, abridged: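 Strain: cln2 rad14 yeast, altered in cell cycle control and DNA damage repair. Read-out: growth inhibition vs vehicle.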
Test [5] is described as follows: NCI Yeast Anticancer Drug Screen. Data for the bub3 strain (AID 167). Conditions: S. cerevisiae bub3 mutant strain, active compounds read high. Summed up:
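Yeast carrying a defined mutation is treated with each compound, and growth is compared with that of vehicle-exposed cells to give inhibition.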

Test [6] in a line: NCI Yeast Anticancer Drug Screen. Data for the mlh1 rad18 strain (AID 175). Conditions: S. cerevisiae mlh1 rad18 strain growth inhibition, active compounds read high. Summed up: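 A repair-deficient yeast strain is exposed to test compound, and growth is scored relative to vehicle-treated controls.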
Where [7] appears, read: at 5.0 µM (retest, dose inferred, filed as 0.5).
[8] abbreviates: at 50.0 µM (retest, dose inferred, filed as 5.0).

Turning to `O=C(O)CCC(=O)c1ccc2c(c1)CCCC2`, the growth inhibition in test [1] (setting [7]) is -5%; in test [1] (setting [8]), -1%; in test [1] (at 50.0 µM) it was 71.7% (active); in test [2] (setting [7]), -9%; in test [2] (setting [8]), 19%; in test [2] (at 50.0 µM), 42.1%. The growth inhibition in test [3] (setting [7]) was -5%; in test [3] (setting [8]), 0%; in test [3] (at 50.0 µM), 77.2% (active); in test [4] (setting [7]), 1%; in test [4] (setting [8]), 25%; in test [4] (at 50.0 µM), -24.1%. Besides, the growth inhibition in test [5] (setting [7]) was -16%; in test [5] (setting [8]) it was -48%; in test [5] (at 50.0 µM), 20.7%; in test [6] (setting [7]), 0%; in test [6] (setting [8]) it was -6%; in test [6] (at 50.0 µM), 77.6% (active).

With `C#CCN1CCN(C(=S)N/N=C(\C)c2ccccn2)CC1`, the growth inhibition in test [1] (setting [7]) was 22%; in test [1] (setting [8]), 99% (active); in test [1] (at 50.0 µM), 99.5% (active); in test [2] (setting [7]), 19%; in test [2] (setting [8]), 100% (active); in test [2] (at 50.0 µM), 99.7% (active). For the same compound, the growth inhibition in test [3] (setting [7]) is 20%; in test [3] (setting [8]) it was 100% (active); in test [3] (at 50.0 µM), 99.5% (active); in test [4] (setting [7]), 21%; in test [4] (setting [8]), 99% (active); in test [4] (at 50.0 µM) it was 99.4% (active). The growth inhibition is 14% in test [5] (setting [7]); 99% (active) in test [5] (setting [8]); 99.3% (active) in test [5] (at 50.0 µM); 52% in test [6] (setting [7]); 100% (active) in test [6] (setting [8]); 99.3% (active) in test [6] (at 50.0 µM).

Turning to `CC(=O)SCC(=O)Nc1ccc(Cl)cc1`, the growth inhibition in test [1] (setting [7]) was 9%; in test [1] (setting [8]) it was 91% (active); in test [1] (at 50.0 µM), 88% (active); in test [2] (setting [7]), 1%; in test [2] (setting [8]) it was 81% (active); in test [2] (at 50.0 µM), 68.9%. Further, the growth inhibition in test [3] (setting [7]) was -4%; in test [3] (setting [8]), 85% (active); in test [3] (at 50.0 µM), 91.1% (active); in test [4] (setting [7]), 2%; in test [4] (setting [8]), 43%; in test [4] (at 50.0 µM), 58.5%. In addition, the growth inhibition is -18% in test [5] (setting [7]); 90% (active) in test [5] (setting [8]); 79.9% (active) in test [5] (at 50.0 µM); 7% in test [6] (setting [7]); 90% (active) in test [6] (setting [8]); 91.6% (active) in test [6] (at 50.0 µM).

Take `Clc1ccc(CN2COc3c(cc(Cl)c4cccnc34)C2)c(Cl)c1`: the growth inhibition is 6% in test [1] (setting [7]); 98% (active) in test [1] (setting [8]); 23.6% in test [1] (at 50.0 µM); -20% in test [2] (setting [7]); 91% (active) in test [2] (setting [8]); 22.9% in test [2] (at 50.0 µM). For the same compound, the growth inhibition in test [3] (setting [7]) is -1%; in test [3] (setting [8]), 97% (active); in test [3] (at 50.0 µM), -6.85%; in test [4] (setting [7]), -9%; in test [4] (setting [8]) it was 97% (active); in test [4] (at 50.0 µM) it was 46.1%. Further, the growth inhibition was 0% in test [5] (setting [7]); 98% (active) in test [5] (setting [8]); 3% in test [5] (at 50.0 µM); 0% in test [6] (setting [7]); 95% (active) in test [6] (setting [8]); 1.4% in test [6] (at 50.0 µM).

Take `Fc1ccccc1CN1COc2c(cc(Cl)c3cccnc23)C1`: the growth inhibition in test [1] (setting [7]) is 11%; in test [1] (setting [8]), 71% (active); in test [1] (at 50.0 µM) it was 99% (active); in test [2] (setting [7]), -1%; in test [2] (setting [8]) it was 43%; in test [2] (at 50.0 µM) it was 99.4% (active). Further, the growth inhibition was 2% in test [3] (setting [7]); 98% (active) in test [3] (setting [8]); 99.5% (active) in test [3] (at 50.0 µM); 1% in test [4] (setting [7]); 98% (active) in test [4] (setting [8]); 99.1% (active) in test [4] (at 50.0 µM). Moreover, the growth inhibition is -11% in test [5] (setting [7]); 99% (active) in test [5] (setting [8]); 99.2% (active) in test [5] (at 50.0 µM); 5% in test [6] (setting [7]); 98% (active) in test [6] (setting [8]); 99.3% (active) in test [6] (at 50.0 µM).

With `CC(C)O[C@H]1N(C2CC(N=[N+]=[N-])C(CO)O2)C(=O)NC(=O)[C@]1(C)Br` (some centres not stated), the growth inhibition is 14% in test [1] (setting [7]); 48% in test [1] (setting [8]); 87.1% (active) in test [1] (at 50.0 µM); -6% in test [2] (setting [7]); 57% in test [2] (setting [8]); 91.2% (active) in test [2] (at 50.0 µM). Also, the growth inhibition in test [3] (setting [7]) was 0%; in test [3] (setting [8]) it was 56%; in test [3] (at 50.0 µM) it was 90.5% (active); in test [4] (setting [7]) it was 4%; in test [4] (setting [8]) it was 37%; in test [4] (at 50.0 µM), 89% (active). Also, the growth inhibition in test [5] (setting [7]) was -7%; in test [5] (setting [8]) it was 40%; in test [5] (at 50.0 µM) it was 90.5% (active); in test [6] (setting [7]), -4%; in test [6] (setting [8]) it was 63%; in test [6] (at 50.0 µM), 91.1% (active).

For the compound `COc1ccc(/C=C2\SC(=S)N(/C=C(/C#N)C(=O)c3ccc4ccccc4c3)C2=O)cc1OC`, the growth inhibition in test [1] (setting [7]) is -11%; in test [1] (setting [8]) it was 98% (active); in test [1] (at 50.0 µM) it was 97.4% (active); in test [2] (setting [7]), -18%; in test [2] (setting [8]), 99% (active); in test [2] (at 50.0 µM), 98.5% (active). The growth inhibition was 1% in test [3] (setting [7]); 98% (active) in test [3] (setting [8]); 97.2% (active) in test [3] (at 50.0 µM); -13% in test [4] (setting [7]); 97% (active) in test [4] (setting [8]); 95.3% (active) in test [4] (at 50.0 µM). In addition, the growth inhibition is -22% in test [5] (setting [7]); 98% (active) in test [5] (setting [8]); 98.6% (active) in test [5] (at 50.0 µM); 5% in test [6] (setting [7]); 99% (active) in test [6] (setting [8]); 98.3% (active) in test [6] (at 50.0 µM).

Turning to `OCCN1CCN(CCCN2c3cc(Cl)ccc3Sc3ccsc32)CC1`, the growth inhibition in test [1] (setting [7]) was -8%; in test [1] (setting [8]), 98% (active); in test [1] (at 50.0 µM), 98.5% (active); in test [2] (setting [7]) it was 0%; in test [2] (setting [8]), 98% (active); in test [2] (at 50.0 µM), 98.4% (active). Further, the growth inhibition in test [3] (setting [7]) was -7%; in test [3] (setting [8]) it was 95% (active); in test [3] (at 50.0 µM), 98.7% (active); in test [4] (setting [7]) it was -7%; in test [4] (setting [8]), 97% (active); in test [4] (at 50.0 µM), 94.4% (active). Moreover, the growth inhibition in test [5] (setting [7]) was -2%; in test [5] (setting [8]), 97% (active); in test [5] (at 50.0 µM), 97.6% (active); in test [6] (setting [7]), -7%; in test [6] (setting [8]), 97% (active); in test [6] (at 50.0 µM), 98.1% (active).

For the compound `COc1c(C(=O)/C(=N/Nc2ccccc2)C(C)=O)c(O)c(OC)c2occc12`, the growth inhibition in test [1] (setting [7]) was -2%; in test [1] (setting [8]), 94% (active); in test [1] (at 50.0 µM), 45.7%; in test [2] (setting [7]), -18%; in test [2] (setting [8]), 87% (active); in test [2] (at 50.0 µM) it was 52.5%. Further, the growth inhibition is -39% in test [3] (setting [7]); 82% (active) in test [3] (setting [8]); 73.2% (active) in test [3] (at 50.0 µM); -19% in test [4] (setting [7]); 91% (active) in test [4] (setting [8]); 33% in test [4] (at 50.0 µM). Besides, the growth inhibition was -32% in test [5] (setting [7]); 92% (active) in test [5] (setting [8]); 47.8% in test [5] (at 50.0 µM); 2% in test [6] (setting [7]); 90% (active) in test [6] (setting [8]); 68.8% in test [6] (at 50.0 µM).
